Screening data as filed in PubChem BioAssay.
The list is not random: actives were taken first. Their share in the collection is about 6.7%.
KB-3-1 cytotox: KB-3-1 parental cell cytotoxicity; 400,000 compounds, 1.4% hits; Potency, µM (titrated, usually from 46.1 µM), actives largely listed as cytotoxic; KB-3-1 viability, CellTiter-Glo ATP luminescence, 72 h; note: % is set by controls: 0 for no effect and ±100 for the full control effect; nearly all actives have a fitted effect of over 60% in size
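Viability of parental KB-3-1 cells, measured by CellTiter-Glo luminescence, followed a 72 h incubation at 37 °C with pinned compounds in phenol-red-free DMEM containing 10% FBS.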
SW480 rereplic: inducers of DNA re-replication in SW480 colon cancer cells; 340,000 compounds, 1.8% hits; SW480 DNA re-replication, Hoechst DNA content imaging, 48 h; Potency, µM (series often up to 46.1 µM), without a hit: top-dose re-replication activation, hits mostly activators; note: % of control where 0% means no effect; nearly all actives have a fitted effect of over 55% in size
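SW480 cells exposed to compounds for 48 hr at 37 C, 5% CO2, then Hoechst-stained 40 min. Nuclear DNA content imaged by fluorescence scanning (405 nm excitation, 500-530 nm emission); re-replication scored as increased high-intensity nuclei.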
MCF10A rereplic: induces DNA re-replication in MCF 10a normal breast cells. MCF 10A DNA re-replication, Hoechst nuclear intensity, 48 h. AID 624296. 350,000 compounds, 2.9% hits. Potency, µM (doses to about 46.1 µM), inactives show at the top dose activity, positive = re-replication, actives largely listed as activators; note: % of control where 0% means no effect; nearly all actives have a fitted effect of over 50% in size
PINK1 modulator: modulators of PINK1 expression. PINK1 immunofluorescence, high-content cytometry, 24 h. Potency, µM (titrated, usually from 76.6 µM), without a hit: at the highest dose activation (PINK1 increase), actives largely listed as activators. 410,000 compounds, 0.2% hits; active = well fitted activation curve with a large enough effect; inconclusive = small, poorly fitted or top-dose-only effect; cell line not stated here; note: % of control where 0% means no effect; nearly all actives have a fitted effect of over 65% in size
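Stable cell line, 250 cells/well, 12 h attachment; compounds pinned at 5 concentrations, 24 h; CCCP control. Fixed with nuclear dye, primary antibodies 12 h at 10 degrees C, secondary plus cell stain; laser-scanning cytometer read.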
KB-V1 cytotox: KB-V1 MDR subline cytotoxicity. KB-V1 MDR cells viability, CellTiter-Glo, 72 h. Potency, µM (titrated, usually from 46.1 µM), most hits filed as cytotoxic. 400,000 compounds, 3.4% hits. AID 1347076; note: % is set by controls: 0 for no effect and ±100 for the full control effect; nearly all actives have a fitted effect of over 60% in size
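KB-V1 cells (P-gp-expressing MDR subline of KB-3-1) in phenol-red-free DMEM with 10% FBS were exposed to library compounds over a concentration series for 72 h at 37 degrees C. Viability read by CellTiter-Glo luminescence; concentration-effect curves fitted after normalization.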
An asterisk follows results filed as active; [ ] = another dose, or the depositor's remark. Unless noted, calls come from the whole dose curve; as a rule, active = well fitted curve in the direction sought with a large enough effect; inconclusive = small, poorly fitted or top-dose-only effect, or another doubt; inactive = no such curve, though single readings can be large; an effect the other way counts as inactive or inconclusive. Potency is the fitted concentration of half-maximal effect.

Results for CCOC(=O)c1sc2nc(CC(=O)OC)nc(NCc3ccco3)c2c1C ?
KB-3-1 cytotox: inactive; SW480 rereplic: 1%; MCF10A rereplic: 0%; PINK1 modulator: 8%; KB-V1 cytotox: 3.3µM*

What do the screens show for `C[C@H](CO)N1C[C@H](C)[C@@H](CN(C)Cc2ccccc2)Oc2c(NC(=O)Cc3ccccc3)cccc2C1=O`?
KB-3-1 cytotox: 23µM*; SW480 rereplic: -5%; MCF10A rereplic: inconclusive; PINK1 modulator: -1%; KB-V1 cytotox: inconclusive

How did Cc1nc(-c2ccccc2)sc1CCNC(=O)c1ccco1 do in these assays?
KB-3-1 cytotox: inactive; PINK1 modulator: 0%; KB-V1 cytotox: inconclusive

How did Cc1nc(NC(=O)c2ccco2)sc1C(=O)Nc1ccc(Br)cc1 do in these assays?
KB-3-1 cytotox: inconclusive; SW480 rereplic: 1%; MCF10A rereplic: 23µM*; PINK1 modulator: 0%[38.3 µM]; KB-V1 cytotox: inactive

How did CC(Oc1ccc(Br)cc1)C(=O)NC1CCN(Cc2ccccc2)CC1 (configuration not stated) do in these assays?
KB-3-1 cytotox: inconclusive; SW480 rereplic: 20%; MCF10A rereplic: 24%; PINK1 modulator: -7%; KB-V1 cytotox: inconclusive

How did Cc1cc2c(=O)n(C)c(SCC(=O)Nc3ccccc3C)nc2s1 do in these assays?
KB-3-1 cytotox: inactive; SW480 rereplic: -9%; MCF10A rereplic: 19%; PINK1 modulator: 2%; KB-V1 cytotox: inactive

What do the screens show for `CN1CCN(c2nc(-c3cccc([N+](=O)[O-])c3)nc3ccccc23)CC1`?
KB-3-1 cytotox: inactive; SW480 rereplic: 23µM*; MCF10A rereplic: 23µM*; PINK1 modulator: 3%; KB-V1 cytotox: inactive

What do the screens show for `CCn1c(/C=C/c2ccccc2Cl)nc2ccccc2c1=O`?
KB-3-1 cytotox: inactive; SW480 rereplic: inconclusive; MCF10A rereplic: 16µM*; PINK1 modulator: 8%; KB-V1 cytotox: inactive

What do the screens show for `CN(C)c1ccc(/C=C2\CCC/C(=C\c3ccccc3)C2=O)cc1`?
KB-3-1 cytotox: inactive; SW480 rereplic: 15%; MCF10A rereplic: 18µM*; PINK1 modulator: 11%; KB-V1 cytotox: 18µM*

Results for COc1ccccc1NC(=O)C/C(N)=N/OCC(=O)Nc1cccc(Cl)c1 ?
KB-3-1 cytotox: inactive; SW480 rereplic: -3%; MCF10A rereplic: -5%; PINK1 modulator: 1%; KB-V1 cytotox: 18µM*

How did COc1ccc2c(CNC3CCC(C)CC3)c(C(=O)O)n(Cc3ccccc3)c2c1 (configuration not stated) do in these assays?
KB-3-1 cytotox: inactive; PINK1 modulator: 0%; KB-V1 cytotox: inconclusive

What do the screens show for `Cc1ccc(NC(=O)c2ccc([N+](=O)[O-])o2)c(C)c1`?
KB-3-1 cytotox: inconclusive; SW480 rereplic: inconclusive; MCF10A rereplic: inconclusive; PINK1 modulator: -1%; KB-V1 cytotox: inconclusive

What do the screens show for `COc1ccc(C(=O)Nc2nc3n(n2)C(c2ccc(Cl)cc2)C=C(c2ccccc2)N3)cc1OC` (configuration not stated)?
KB-3-1 cytotox: inactive; PINK1 modulator: 0%; KB-V1 cytotox: inactive

Results for COc1ccc2nc(/C(C#N)=C\c3ccc(C(=O)O)cc3)[nH]c2c1 ?
KB-3-1 cytotox: inactive; SW480 rereplic: 18µM*; MCF10A rereplic: 165%; PINK1 modulator: inconclusive; KB-V1 cytotox: inactive

What do the screens show for `COc1ccc(C(=O)CC(=O)C(=O)Nc2ccc(Cl)cc2)cc1`?
KB-3-1 cytotox: inactive; SW480 rereplic: 20%; MCF10A rereplic: 17%; PINK1 modulator: 8%; KB-V1 cytotox: inactive
